# Values without a mark were called inactive. Activity calls are given as the source filed them.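 How the source made its calls: active means z-score of at least 1.8 in each of two replicates, scored against plate mean and spread of sample wells; inactive means the rest.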
# Assay: galactose survival enhancers in mitochondrial complex I cybrids – cell-based, galactose medium, ATP luminescence, primary screen (AID 1645843);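 further: positive z means more ATP and so rescue of galactose-driven cybrid death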
# Details: complex I mutant cybrid cells, 72 h, active compounds read high
row,SMILES,z-score
1,O=C(Nc1n[nH]c(Cc2ccccc2)n1)N1CCN(C(=O)c2ccco2)CC1,2.72 (active)
2,CCCc1noc(CN(C)C(=O)CCc2ccc(C)c(C)c2)n1,-0.575
3,O=C(CC1CCCCCC1)N1CCC(Cn2cc(C3CC3)nn2)CC1,-0.55
4,Cc1nsc(NC(=O)N2CCCC2C)n1 (stereo not given),-0.04
5,CC(C)c1ncc(-c2cc(C(=O)N(C)C(C)C)c3ccc(F)cc3n2)cn1,-0.51
6,COc1cc(Cl)ccc1C(=O)N1CCC(Cn2cc(C3CC3)nn2)CC1,-0.63
7,CCC(=O)N(CC)c1cc(C)ccc1OC1(C(=O)O)CCSCC1,-0.47
8,CCCc1cn(CC2CCN(C(=O)[C@@H](N)[C@@H](C)CC)CC2)nn1,-0.24
9,CCN1CC(Cn2cnc3c(C)c(C)ccc3c2=O)CC1=O (stereo not given),-0.145
10,CCC1(CC)CC1C(=O)N1CCC(n2cc(C3CC3)nn2)CC1 (stereo not given),-0.51
11,COc1ccccc1-c1noc(C(C)n2cccn2)n1 (stereo not given),-0.115
12,Cc1ccc(Nc2nc(N)nc(-c3ccc(C(=O)N(C)C)cc3)n2)cc1,2.23 (active)
13,CCN1CCC(N2CCCC(CN3CCCC3)C2)CC1 (stereo not given),-0.48
14,CCOC(=O)c1ccc(N2CCN(CC(C)C)C(=O)C2C)nc1 (stereo not given),-0.53
15,CCCCn1cc(-c2cc(C(=O)N3CCCC3)c3cccc(C)c3n2)cn1,2.59 (active)
16,CCCCc1cc(=O)[nH]c(-c2ccc(CN(C)CCOC)cc2)n1,-0.415
17,COc1ccc(-c2noc(C3CC(C(C)C)=NO3)n2)c(OC)c1 (stereo not given),-0.525
18,Cc1c(C(F)(F)F)nc(-c2ccc(CN(C)C)cc2)[nH]c1=O,-0.555
19,CCCC(C)c1nc2c(cnn2CC(C)C)[nH]1 (stereo not given),1.06
20,CCCCCN1C(=O)C2(CCN(C(=O)N3CCCC3)CC2)Nc2ccccc21,-1.2

row,SMILES,z-score
1,O=C(C1CCCCCC1)N1CCC(n2cc(C3CCCCC3)nn2)CC1,2.69 (active)
2,CCCC(NC(=O)c1ccc(C#N)cc1)c1ccccc1 (stereo not given),-0.32
3,CCc1n[nH]c2c1CN(C(=O)c1cncc(C)c1)CC2,1.23
4,CSCc1ccc(C(=O)Nc2cccc3cccnc23)o1,1.12
5,CCCCc1cn(C2CCN(C3Cc4ccccc4C3)CC2)nn1,-0.33
6,COc1ccc(-c2cccc(C(=O)c3nccn3C)c2)c(C)c1,-0.555
7,CCCCn1nnnc1NC(=O)N1C2CCCCC1CCC2,0.915
8,Cc1cccnc1CC(C)N(C)C(=O)c1cc(-c2cncnc2)nc2c(C)cccc12 (stereo not given),1.18
9,CCCn1cc(-c2ccnc(NC(CC(C)(C)C)c3cccnc3)n2)c(C)n1 (stereo not given),1.13
10,CCc1ncc(-c2cc(C(=O)N3CCC(C)(C)C3)c3ccc(F)cc3n2)cn1,-0.56
11,Cc1cc(-c2ccccc2C(F)(F)F)nc(N)n1,-0.545
12,CCC(CC)(CCC#N)CNCC1(N2CCOCC2)CCCC1,-0.575
13,O=C(Nc1cccc(-c2cncnc2)c1)c1ccc2c(c1)OCO2,-0.62
14,Cc1cc(NC(=O)Cn2c(C)nc(Cl)c2Cl)n(C2CCCCC2)n1,-0.41
15,Cc1cccc(CN(C)Cc2ccc(-c3nc(C(F)(F)F)c(C)c(=O)[nH]3)cc2)n1,0.78
16,Cc1cnc(CNC(=O)c2cccc(Nc3ncnc4c3cnn4C)c2)cn1,-0.83
17,CC1(C(=O)N2CCC(n3cc(C(C)(C)C)nn3)CC2)CCCO1 (stereo not given),-0.79
18,COc1ccccc1N1CCN(C(=O)CCC(C)C)CC1(C)C,2.31 (active)
19,CC(C)Cc1cn(C2CCN(C3CCCCCC3)CC2)nn1,-0.565
20,Cc1nnc(NC(=O)N(C)CC2COc3ccccc3O2)s1 (stereo not given),0.025

# — PubChem BioAssay
